Data from the supplement of paper PMC9262897, “Low-cost anti-mycobacterial drug discovery using engineered E. coli” (Nature Communications, 2022).
Counter-ions that a name gives are not always drawn. ± gives the standard deviation of the averaged measurements.

system: E. coli TESEC Mtb Alr; test: growth (OD600 after 10 h); higher = more growth (less inhibition); settings: arabinose 1000000 nM; compound 0.1 mM; raw OD600 reference: median of DMSO wells 0.193, cell-free background 0.041
Description: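 TESEC Mtb Alr E. coli, or the Alr+ wild-type control, in 384-well plates with Prestwick library compounds at 0.1 mM and 1% DMSO, across arabinose induction levels of 1E3 to 1E7 nM. Growth is read as OD600 after 10 h at 37 °C in triplicate biological replicates.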

SMILES | growth
OC(CCN1CCCCC1)(c1ccccc1)C1CCCCC1 (centres undefined) [Trihexyphenidyl-D,L Hydrochloride] | 0.147 ± 0.0092
CN1C(C(=O)Nc2ccccn2)=C(O)c2ccccc2S1(=O)=O [Piroxicam] | 0.127 ± 0.0038
c1ccc(CN(CC2=NCCN2)c2ccccc2)cc1 [Antazoline hydrochloride] | 0.167 ± 0.0018
CCCc1nc2c(C)cc(-c3nc4ccccc4n3C)cc2n1Cc1ccc(-c2ccccc2C(=O)O)cc1 [Telmisartan] | 0.228 ± 0.0023
Nc1nc(F)nc2c1ncn2[C@@H]1O[C@H](CO)[C@@H](O)[C@@H]1O [Fludarabine] | 0.185 ± 0.0037
CN1CCOC(c2ccccc2)c2ccccc2C1 (centres undefined) [Nefopam hydrochloride] | 0.157 ± 0.0087
NCCCC(O)(P(=O)(O)O)P(=O)(O)O [Alendronate sodium] | 0.178 ± 0.0032
Clc1ccccc1C(c1ccccc1)(c1ccccc1)n1ccnc1 [Clotrimazole] | 0.0467 ± 0.00068
O=C1c2cccc(O)c2C(=O)c2c(O)cccc21 [1,8-Dihydroxyanthraquinone] | 0.0486 ± 0.0032
CC(N/C(=N\C#N)Nc1ccncc1)C(C)(C)C (centres undefined) [Pinacidil] | 0.137 ± 0.0036
COc1ccc2c(c1)c(CC(=O)OCC(=O)O)c(C)n2C(=O)c1ccc(Cl)cc1 [Acemetacin] | 0.109 ± 0.0015
O=C(O)c1ccccc1C(=O)Nc1ccc(S(=O)(=O)Nc2nccs2)cc1 [Phthalylsulfathiazole] | 0.184 ± 0.0082
c1ccc2c(c1)CCCC2C1=NCCN1 (centres undefined) [Tetrahydrozoline hydrochloride] | 0.174 ± 0.0044
Cc1nnc(NS(=O)(=O)c2ccc(N)cc2)s1 [Sulfamethizole] | 0.155 ± 0.0088
